Reference: PubChem BioAssay AID1159580 (chemical genetic matrix, 2015)
Values joined by “and” are separate entries in the source; they are usually repeats but may differ in a detail not shown here. Equal entries are not always repeated. The whole screen tested about 5,500 compounds, of which about 2,000 (36%) were called active. Inconclusive results (about 18%) are left out. Cut-off read from the data, not from the text of the source: active = normalized growth mostly below about 0.91 (no sharp cut-off); inconclusive = no clear call, values can overlap the other calls; inactive = mostly above about 0.92. The list shows a part of the results.

Assay: chemical genetic growth profiling, strain panel (AID 1159580);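 note: tested at 20 µM; growth read once vehicle control cultures reached saturation at 30 °C; 1 = growth at the plate median or of vehicle wells; lower values mean less growth of the strain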
Conditions: S. cerevisiae deletion strains, growth OD

Measured: normalized growth

O=C1N=C(O)CN1/N=C\c1ccc(-c2ccc([N+](=O)[O-])cc2)o1
inactive: locus YAL013W, strain DEP1, active compounds read low 1.01 and 0.985 | locus YAL021C, strain ccr4, active compounds read low 0.948 | locus YAL026C, strain drs2, active compounds read low 0.981 | locus YAL030W, strain snc1, active compounds read low 0.986 | locus YAL040C, strain CLN3, active compounds read low 1.03 | locus YBL061C, strain skt5, active compounds read low 1 | locus YBR009C, strain hhf1, active compounds read low 1 | locus YBR021W, strain FUR4, active compounds read low 1.03 | locus YBR023C, strain chs3, active compounds read low 0.998 | locus YBR171W, strain sec66, active compounds read low 0.98 | locus YBR229C, strain ROT2, active compounds read low 1.01 | locus YBR231C, strain swc5, active compounds read low 0.971 | locus YBR279W, strain paf1, active compounds read low 0.974 | locus YCL011C, strain gbp2, active compounds read low 0.989 | locus YCL016C, strain dcc1, active compounds read low 0.985 | locus YCL029C, strain bik1, active compounds read low 1.04 | locus YCL061C, strain MRC1 (second series), active compounds read low 1.01 | locus YCL061C, strain MRC1, active compounds read low 0.987 | locus YCL069W, strain vba3, active compounds read low 0.974 | locus YCR088W, strain abp1, active compounds read low 0.973 | locus YDL005C, strain med2, active compounds read low 0.973 | locus YDL035C, strain GPR1, active compounds read low 1.03 | locus YDL040C, strain nat1, active compounds read low 0.978 | locus YDL074C, strain BRE1, active compounds read low 1.04 | locus YDL101C, strain DUN1, active compounds read low 1.01 | locus YDL134C, strain PPH21, active compounds read low 1.02 | locus YDL185W, strain tfp1, active compounds read low 1.04 | locus YDL192W, strain arf1, active compounds read low 1.03 | locus YDR001C, strain nth1, active compounds read low 0.977 | locus YDR069C, strain doa4, active compounds read low 0.987 | locus YDR101C, strain arx1, active compounds read low 1.02 | locus YDR137W, strain rgp1, active compounds read low 0.918 | locus YDR150W, strain NUM1, active compounds read low 1.03 and 1 | locus YDR159W, strain sac3, active compounds read low 0.966 | locus YDR162C, strain NBP2, active compounds read low 1.02 | locus YDR195W, strain ref2 0.988 | locus YDR297W, strain sur2, active compounds read low 0.984 | locus YDR318W, strain mcm21, active compounds read low 1.02 | locus YDR334W, strain swr1, active compounds read low 0.949 | locus YDR335W, strain msn5, active compounds read low 0.985 | locus YDR363W, strain ESC2, active compounds read low 0.996 | locus YDR388W, active compounds read low 1.03 | locus YDR392W, strain spt3, active compounds read low 0.942 | locus YDR502C, strain sam2, active compounds read low 1.01 | locus YEL003W, strain gim4, active compounds read low 0.986 | locus YEL037C, strain rad23, active compounds read low 0.974 | locus YEL061C, strain CIN8 (second series), active compounds read low 0.97 | locus YEL061C, strain CIN8, active compounds read low 1.02 | locus YER002W, strain NOP16, active compounds read low 1 | locus YER015W, strain faa2, active compounds read low 0.968 | locus YER016W, strain bim1, active compounds read low 0.99 | locus YER110C, active compounds read low 1.03 | locus YER111C, strain swi4, active compounds read low 0.968 | locus YER155C, strain BEM2 (second series), active compounds read low 0.955 | locus YER155C, strain BEM2, active compounds read low 1.01 | locus YER167W, strain BCK2, active compounds read low 1.03 | locus YFR010W, strain ubp6, active compounds read low 0.984 | locus YGL078C, strain dbp3, active compounds read low 1.04 | locus YGL086W, strain mad1, active compounds read low 1.02 | locus YGL167C, strain pmr1, active compounds read low 0.994 | locus YGL173C, strain kem1, active compounds read low 0.99 | locus YGL227W, strain vid30, active compounds read low 0.986 | locus YGL240W, strain doc1, active compounds read low 0.977 | locus YGL248W, strain PDE1, active compounds read low 1.02 | locus YGL253W, strain hxk2, active compounds read low 0.987 | locus YGR078C, strain PAC10, active compounds read low 1.02 and 1.01 | locus YGR135W, strain pre9, active compounds read low 1.02 | locus YGR229C, strain SMI1, active compounds read low 0.997 | locus YGR252W, strain gcn5, active compounds read low 0.983 | locus YHR013C, strain ard1, active compounds read low 0.992 | locus YHR027C, strain rpn1, active compounds read low 0.992 | locus YHR030C, strain SLT2, active compounds read low 1.02 and 1.01 | locus YHR079C, strain IRE1 (second series), active compounds read low 1.02 | locus YHR079C, strain IRE1, active compounds read low 1.02 | locus YHR094C, strain hxt1, active compounds read low 1.03 | locus YHR129C, strain ARP1, active compounds read low 1.02 | locus YHR142W, strain chs7, active compounds read low 0.986 | locus YHR200W, strain rpn10, active compounds read low 1.02 | locus YIL066C, strain RNR3, active compounds read low 1.02 | locus YIL073C, strain SPO22, active compounds read low 1.06 | locus YIL125W, strain kgd1, active compounds read low 1.03 | locus YIR030C, strain dcg1, active compounds read low 1.03 | locus YJL092W, strain hpr5, active compounds read low 0.979 | locus YJL095W, strain BCK1 (second series), active compounds read low 0.993 | locus YJL095W, strain BCK1, active compounds read low 1.03 and 1.01 | locus YJL115W, strain asf1, active compounds read low 0.976 | locus YJL129C, strain trk1, active compounds read low 0.912 | locus YJL134W, strain LCB3, active compounds read low 1.01 | locus YJL154C, strain vps35, active compounds read low 0.968 | locus YJL164C, strain tpk1, active compounds read low 1.01 | locus YJL166W, strain qcr8, active compounds read low 0.978 | locus YJL168C, strain set2, active compounds read low 1.02 | locus YJL187C, strain SWE1 (second series), active compounds read low 1.02 | locus YJL187C, strain SWE1, active compounds read low 0.986 | locus YJR043C, strain POL32, active compounds read low 1.04 | locus YJR066W, strain TOR1, active compounds read low 0.944
